Reference: ChEMBL document CHEMBL3988442, “University of Dundee, Small-Polar-MMV Screening Library” (2021)
Screen size: about 48,000 compounds; about 13,000 (27%) showed an effect of 50% or more. Some of the results follow.

Each molecule was assayed on Wolbachia pipientis (assay: Anti-Wolbachia Cell-Based Screen). Conditions: 5 µM.
Type: functional
Parameters: scale not given: in the data most compounds retested in dose-response had high values

Structure (SMILES) | Percent Effect [%]
COc1ccc(-c2noc(CN3CCOCC3C)n2)cc1OC (stereo not drawn) | -3.831
O=C(c1cccnc1)N1CCC2(CNS(=O)(=O)c3cnccc3O2)C1 (stereo not drawn) | 123.8
Cc1noc(C2CCN(CC(=O)N3CCNC(=O)C3)CC2)n1 | -10.42
COCCn1ccnc1CN(Cc1ccccn1)CC(C)C | -12.4
CCCS(=O)(=O)NC(C)c1cccc(-n2cccn2)c1 (stereo not drawn) | -8.996
COc1cc(F)c(NCc2nc3ccccc3n2C)cc1OC | 108.7
CC(=O)N1CC(c2ncn(C(C)C)n2)c2cc(C(=O)NC(C)C)ccc21 (stereo not drawn) | -2.765
Cn1ncc2c(=O)[nH]c(N3CCN(C(=O)c4ccsc4)CC3)nc21 | 8.888
CN(Cc1ccco1)C(=O)CN1CCc2ccccc2C1 | -0.07899
CS(=O)(=O)NCCCN1CCCCC1c1cc2ccccc2[nH]1 (stereo not drawn) | 5.136
CN(C)c1ncnc2c1CCN(S(=O)(=O)c1cccc3nsnc13)C2 | 10.74
CC(C)C(=O)NCCNc1nccc(-c2cc(C(=O)O)ccn2)n1 | -18.63
CN(c1nccc(-c2cnc3sc(Cl)cn3c2=O)n1)C1CCCCC1 | 110
CC(C)c1ncc2c(n1)CN(Cc1cccc(OCC(N)=O)c1)CC2 | -10.24
c1cc(NCc2ccsc2)cc(-c2nnc[nH]2)c1 | -4.767
O=C(NCCc1nncn1C1CC1)C1(c2ccccc2)CCC1 | -10.81
Cc1cc(-c2nn(C)c(Cl)c2CN2CCC3(CC2)[C@H](O)C[C@@H]3O)no1 | 0.9032
Cn1ncc2c(N[C@@H]3CS(=O)(=O)C[C@H]3O)nc(C(C)(C)C)nc21 | -3.65
COCCC(=O)N1CCC(c2ncncc2-c2ccnc(N)c2)C1 (stereo not drawn) | 107.7
O=C(O)C(F)(F)F.O=C(O)C(F)(F)F.O=C(O)c1cc2c(nc1-c1cncnc1)CCN(C1CCOC1)CC2 (stereo not drawn) | -20.41
CCCN(Cc1ccccn1)Cc1ccccc1OC | 8.723
CN(C)CCn1c(=O)oc2ccc(NC(=O)C3CCCO3)cc21 (stereo not drawn) | 1.023
Cc1ccc2c(n1)N(Cc1cccnc1)CCN(C(=O)C1CCC1)C2.O=C(O)C(F)(F)F.O=C(O)C(F)(F)F | -8.761
CCOCCn1nc(C)cc1C(=O)N(C)Cc1cccc2ncccc12 | 6.003
CC(=O)N1CCCN(C(=O)Cc2c(C)nc(C)[nH]c2=O)CC1 | -4.556
O=C(c1ccno1)N1CC(c2nc(-c3ccco3)no2)C1 | 0.6255
CCSc1ccccc1C(=O)N(CCOC)Cc1ccoc1 | 121.3

Structure (SMILES) | Percent Effect [%]
CO[C@@H]1CCN(C(=O)Cc2ccc(F)cc2)[C@@H]1Cc1cccnc1.O=C(O)C(F)(F)F | 111.8
CC1COCCN1C(=O)NCCCn1ccnc1 (stereo not drawn) | -6.702
CCn1cc(CNC(=O)CCc2nnc(-c3ccc(C)s3)o2)cn1 | 1.856
CN1CCN(Cc2cn3c(n2)CN(C(=O)N2CCCC2)CC3)CC1 | -9.344
CC(NC(=O)CCc1nc(-c2nnc[nH]2)no1)c1ccc(F)cc1F (stereo not drawn) | 1.12
Cc1nc(-c2ccsc2)ccc1C(=O)NCCN1CCOCC1 | -7.078
CC(C)N(C)C(=O)c1coc(CN2CCN(c3ccccc3F)CC2)n1 | -13.9
CCc1c(C)nc2ccccc2c1N1CCC(NC(C)=O)CC1 | 12.09
CCOCCCn1c(NC(=O)c2ccnc(C)n2)nc2ccccc21 | 73.67
COCCCN1CCCC(c2nccn2CC2CCC2)C1 (stereo not drawn) | 85.63
CC(C)C(=O)NCc1ccc(-n2cncn2)nc1 | -6.912
Cc1noc2ncc(C(=O)N3CCCC(n4ccnc4C)C3)cc12 (stereo not drawn) | -5.392
NC(=O)CC1CCCN(c2cncc(OCc3ccccc3)n2)C1 (stereo not drawn) | 95.75
c1ccc(-c2nc3c(c(NCCn4ccnn4)n2)CCNCC3)nc1 | -1.189
Cc1noc(C2CCN(C(=O)CCNc3ncccn3)CC2)n1 | 14.51
CC(C)C(=O)NC1CCCN(C(=O)c2ccccc2O)C1 (stereo not drawn) | 105
CSCCC(C)(O)CNC(=O)c1ccsc1 (stereo not drawn) | -0.07665
Cc1csc(CNc2nc3c(s2)c(C)nn3C)n1 | -2.391
CC(C)Oc1ncnc2c1CCN(Cc1ccoc1)CC2.O=C(O)C(F)(F)F | 3.383
Cc1ccc(N2CC[C@@H]3O[C@@H](COCc4cccnc4)CC[C@@H]32)nn1.O=C(O)C(F)(F)F.O=C(O)C(F)(F)F | 4.893
CCn1nc(C)c2nc(C(C)C)nc(NCCOC)c21 | -9.329
Cc1nc(CN(C)CC2CCCN2c2cccnn2)oc1C (stereo not drawn) | 2.068
Cc1nc2[nH]cc(C(=O)N3CCCCC3c3ccc(F)cc3)c(=O)n2n1 (stereo not drawn) | -1.637
Cc1cc(F)c(C(C(=O)O)N2CCN(Cc3ccccn3)CC2)cc1Cl (stereo not drawn) | 7.172
CCC(NC(=O)c1nn(C)cc1C(=O)O)c1ccc(C)cc1C (stereo not drawn) | 113.8
CCN(CC)C(=O)CN1CCC(c2nc(C)c3c(n2)N(C)CCC3)CC1 | 126.4
